We go through six compounds from PubChem BioAssay.

A short description of test [1]: optical density shifts of acrAB sulA E. coli – strain DRC41, OD650, 48 h, E. coli filamentation inducer project, primary screen (AID 1152).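 Further: E. coli MC1000 strain DRC41 lacking acrAB efflux pump and sulA.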 Particulars: higher = more signal, called active from +8 up or from −8 down.
Test [2] is described as follows: probe aLefty1 binding on compound microarray – biochemical, small-molecule microarray, 635/667 nm fluorescence, primary screen (AID 1153).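 Further: score merges spot fluorescence with signal-to-noise ratio from the scanned slide images.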 The conditions noted are these: higher = more signal.
Test [3] can be described thus: plasmodial surface anion channel blockers, osmotic lysis – cell-based, P. falciparum Indochina, OD700, 1 h, primary screen (AID 1154). The conditions noted are these: P. falciparum Indochina infected RBC osmotic lysis, higher = more signal, called active from +8 up or from −8 down.
Test [4] is described as follows: plasmodial surface anion channel blockers, osmotic lysis – cell-based, P. falciparum Indochina, OD700, 2 h, primary screen (AID 1155).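 Further: lysis reports solute entry through the parasite surface anion channel PSAC.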 Particulars: P. falciparum Indochina infected erythrocytes, higher = more signal, called active from +8 up or from −8 down.
Test [5] can be described thus: changes in parasitized red cell lysis, either direction – P. falciparum Indochina, OD700, 3 h, PSAC antagonist project, primary screen (AID 1156). The conditions noted are these: P. falciparum-infected erythrocytes, osmotic lysis, higher = more signal, called active from +8 up or from −8 down.
Test [6] in a line: plasmodial surface anion channel blockers, osmotic lysis – cell-based, P. falciparum Indochina, OD700, 18 h, primary screen (AID 1157). The conditions noted are these: P. falciparum Indochina infected erythrocytes, osmotic lysis OD700, 18 h; higher = more signal, called active from +8 up or from −8 down.
Test [7] can be described thus: S6 kinase pathway phospho-S6 level changes – cell-based, A549, cytoblot, luminescence, serum-stimulated, primary screen (AID 1158).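 Further: serum-stimulated A549 lung adenocarcinoma cells; signal is phosphorylated S6 detected by cytoblot immunostaining with HRP secondary.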 The conditions noted are these: 5 h, higher = more signal.
Test [8] addresses NADPH oxidase 2 (Homo sapiens) (UniProt P04839). Description: compounds shifting NOX2 Amplex Red fluorescence – cell-based, HEK293-NOX2, PMA-stimulated, NOX inhibitor project, primary screen (AID 1159). Further: test concentration not given here. The conditions noted are these: 45 min, higher = more signal, called active from +8 up or from −8 down.
In test [9] the target is NADPH oxidase 4 (Homo sapiens) (UniProt Q9NPH5). Description: compounds shifting NOX4 Amplex Red fluorescence – cell-based, HEK293-NOX4, tetracycline-induced, NOX inhibitor project, primary screen (AID 1160). Particulars: HEK293-NOX4, Amplex Red H2O2 fluorescence, 45 min; higher = more signal, called active from +8 up or from −8 down.
Chain of NADPH oxidase 4 (Homo sapiens) (Q9NPH5 whole entry, looked up): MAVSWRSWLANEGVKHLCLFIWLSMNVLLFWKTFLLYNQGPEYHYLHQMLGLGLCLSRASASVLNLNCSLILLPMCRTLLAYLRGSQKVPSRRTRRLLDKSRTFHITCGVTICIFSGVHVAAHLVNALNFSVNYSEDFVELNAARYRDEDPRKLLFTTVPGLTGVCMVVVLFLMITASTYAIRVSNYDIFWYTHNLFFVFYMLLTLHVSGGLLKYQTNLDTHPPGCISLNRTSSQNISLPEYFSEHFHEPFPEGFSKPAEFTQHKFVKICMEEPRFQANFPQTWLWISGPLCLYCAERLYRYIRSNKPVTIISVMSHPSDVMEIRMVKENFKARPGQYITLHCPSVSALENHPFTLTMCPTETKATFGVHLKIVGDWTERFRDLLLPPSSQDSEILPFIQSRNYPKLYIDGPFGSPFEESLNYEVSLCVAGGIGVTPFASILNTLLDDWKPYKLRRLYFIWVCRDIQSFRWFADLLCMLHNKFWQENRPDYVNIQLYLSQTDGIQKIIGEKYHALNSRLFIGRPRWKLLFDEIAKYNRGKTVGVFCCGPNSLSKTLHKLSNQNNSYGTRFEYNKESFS
Test [10] deals with NADPH oxidase 5 (Homo sapiens) (UniProt Q96PH1). Description: compounds shifting NOX5 Amplex Red fluorescence – cell-based, HEK293-NOX5, NOX inhibitor project, primary screen (AID 1161). Particulars: HEK293-NOX5, ionomycin, 45 min, higher = more signal.
Chain of NADPH oxidase 5 (Homo sapiens) (Q96PH1 whole entry, looked up): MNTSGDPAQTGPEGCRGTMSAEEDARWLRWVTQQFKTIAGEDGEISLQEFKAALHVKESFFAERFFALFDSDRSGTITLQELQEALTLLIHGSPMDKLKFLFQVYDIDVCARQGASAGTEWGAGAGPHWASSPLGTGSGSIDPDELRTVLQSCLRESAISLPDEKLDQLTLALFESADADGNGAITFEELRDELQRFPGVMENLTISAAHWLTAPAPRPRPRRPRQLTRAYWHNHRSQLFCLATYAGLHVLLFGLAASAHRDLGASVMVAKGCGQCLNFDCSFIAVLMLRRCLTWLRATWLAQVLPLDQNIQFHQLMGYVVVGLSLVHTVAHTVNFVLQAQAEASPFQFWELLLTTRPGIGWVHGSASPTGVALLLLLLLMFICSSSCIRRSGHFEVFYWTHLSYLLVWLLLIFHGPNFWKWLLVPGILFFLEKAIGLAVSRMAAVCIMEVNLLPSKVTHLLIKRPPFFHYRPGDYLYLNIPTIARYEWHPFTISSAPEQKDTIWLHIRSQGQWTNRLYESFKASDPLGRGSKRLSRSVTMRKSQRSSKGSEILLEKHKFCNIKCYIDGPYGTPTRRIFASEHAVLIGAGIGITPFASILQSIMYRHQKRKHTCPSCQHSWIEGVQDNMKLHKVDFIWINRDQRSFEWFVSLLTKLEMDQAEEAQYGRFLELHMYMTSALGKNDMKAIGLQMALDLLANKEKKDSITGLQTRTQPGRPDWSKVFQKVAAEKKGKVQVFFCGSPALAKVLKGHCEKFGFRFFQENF
The nature of test [11]: compound effects on lung adenocarcinoma cell viability – A549, calcein-AM fluorescence, 48 h, basal, profiling panel (AID 1162). Further: test concentration not given here. Particulars: higher = more signal.
Test [12] is described as follows: compound effects on differentiated 3T3-L1 adipocyte viability – cell-based, 3T3-L1 adipocytes, calcein-AM fluorescence, 48 h, basal, profiling panel (AID 1163). Further: test concentration not given here. Particulars: 3T3-L1 adipocytes viability, higher = more signal.
Test [13] can be described thus: compound effects on hepatocellular carcinoma cell viability – HepG2, calcein-AM fluorescence, 48 h, basal, profiling panel (AID 1164). Further: test concentration not given here. Particulars: higher = more signal.
A short description of test [14]: compound effects on multiple myeloma cell viability – MM1S, calcein-AM fluorescence, 48 h, basal, profiling panel (AID 1165).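 Further: viability of MM1S multiple myeloma cells under basal unstimulated conditions; test concentration not given here.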 Particulars: higher = more signal.
A short description of test [15]: calcein-AM signal in unstimulated myeloma cells – cell-based, calcein-AM fluorescence, 48 h, PK04 Diversity Set, profiling panel (AID 1166).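 Further: cells grown under basal conditions without added stimulus; test concentration not given here.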 Particulars: RPMI8226 myeloma viability, higher = more signal.
A short description of test [16]: JC-1 mitochondrial signal, unstimulated HepG2 cells – cell-based, JC-1 fluorescence, 24 h, 100 nL compound, profiling panel (AID 1167). Further: test concentration not given here. The conditions noted are these: HepG2 mitochondrial potential, higher = more signal.
The nature of test [17]: JC-1 mitochondrial signal, unstimulated adipocytes – cell-based, JC-1 fluorescence, 3T3-L1 adipocytes, 24 h, 100 nL compound, profiling panel (AID 1168). Further: test concentration not given here. The conditions noted are these: JC-1 mitochondrial fluorescence, higher = more signal, called active from +8 up or from −8 down.
Test [18] can be described thus: JC-1 mitochondrial signal, unstimulated myeloma cells – cell-based, JC-1 fluorescence, RPMI8226, 24 h, 100 nL compound, profiling panel (AID 1169). Further: test concentration not given here. The conditions noted are these: JC-1 mitochondrial potential fluorescence, higher = more signal.
Test [19] is described as follows: JC-1 mitochondrial signal, unstimulated MM1S myeloma – cell-based, JC-1 fluorescence, 24 h, 100 nL compound, profiling panel (AID 1170). Further: test concentration not given here. The conditions noted are these: MM1S mitochondrial potential, higher = more signal.
A short description of test [20]: resazurin metabolic signal in A549 cells – cell-based, resazurin fluorescence, 24 h, PK04 Diversity Set, profiling panel (AID 1171). Further: test concentration not given here. Particulars: A549 viability, higher = more signal, called active from +8 up or from −8 down.

Each structure is given as a SMILES string. The source made the active and inactive calls.

Chain of NADPH oxidase 2 (Homo sapiens) (P04839 whole entry, looked up): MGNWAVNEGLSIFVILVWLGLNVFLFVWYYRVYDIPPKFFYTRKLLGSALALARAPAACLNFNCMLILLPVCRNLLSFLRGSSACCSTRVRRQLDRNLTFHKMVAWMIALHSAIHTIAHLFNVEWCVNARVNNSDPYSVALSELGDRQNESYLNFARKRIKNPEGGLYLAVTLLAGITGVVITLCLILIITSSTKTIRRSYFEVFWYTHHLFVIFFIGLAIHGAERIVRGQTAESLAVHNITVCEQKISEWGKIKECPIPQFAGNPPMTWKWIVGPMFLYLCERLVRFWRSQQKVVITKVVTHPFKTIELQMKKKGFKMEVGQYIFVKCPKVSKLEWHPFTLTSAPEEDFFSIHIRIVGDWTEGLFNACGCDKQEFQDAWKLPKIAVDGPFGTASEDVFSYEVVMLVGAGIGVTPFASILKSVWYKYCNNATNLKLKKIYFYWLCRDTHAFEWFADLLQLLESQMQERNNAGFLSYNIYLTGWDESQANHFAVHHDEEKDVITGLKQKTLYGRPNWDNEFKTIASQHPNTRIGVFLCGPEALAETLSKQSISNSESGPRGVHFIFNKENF

Take `CCCC[C@H]1OB(O)C[C@H]2C1=C(C)C[C@H]1C(=O)N(C)C(=O)[C@H]12`: the z-score was -0.908 (inactive) in test [1]; 0.39 (inactive) in test [3]; -0.123 (inactive) in test [4]; -0.974 (inactive) in test [5]; 0.0834 (inactive) in test [6]; 0.292 in test [7]. The z-score in test [8] was -0.76 (inactive); in test [9] it was 0.332 (inactive); in test [10] it was -0.235; in [11], -0.203; in test [12] it was -0.623; in test [13] it was -1.02. For the same compound, the z-score in test [14] was -2.27; in test [15], -0.848; in test [16], -1.79; in [17] it was -0.467 (inactive); in [18], 0.391; in [19], 0.203. For the same compound, the z-score in test [20] is -0.794 (inactive). The composite z-score in test [2] is -0.147.
For the compound `C=C(COC)/C(=C/C[C@H](OC(=O)c1ccncc1)c1ccc(CO)o1)c1cc(C(=O)OC)ccc1OC`, the z-score in test [1] is 0.165 (inactive); in test [3] it was 2.65 (inactive); in [4], 0.189 (inactive); in test [5], 0.656 (inactive); in test [6] it was 0.013 (inactive); in test [7], -0.0278. Further, the z-score in [8] was -0.564 (inactive); in test [9] it was 0.0937 (inactive); in test [10], -0.413; in test [11] it was -1.2; in test [12] it was -0.256; in test [13], -0.981. For the same compound, the z-score was -0.43 in [14]; -0.111 in test [15]; -0.47 in test [16]; -1.01 (inactive) in test [17]; 0.126 in test [18]; 0.00652 in [19]. Moreover, in test [20], the z-score was 0.451 (inactive). For the same compound, the composite z-score in [2] was found to be 0.188.
On to `O=C1[C@H]2[C@H]3[C@H](O)[C@H](O)CC(=NOC[C@@H](O)COCc4ccco4)[C@H]3CC[C@H]2C(=O)N1c1cccc(Oc2ccccc2)c1`, for which the z-score is 0.66 (inactive) in [1]; 3.18 (inactive) in [3]; 1.15 (inactive) in [4]; 1.28 (inactive) in test [5]; 0.795 (inactive) in test [6]; 0.404 in [7]. Also, the z-score is -2.98 (inactive) in test [8]; 1.31 (inactive) in test [9]; -0.185 in test [10]; 1.26 in test [11]; 0.01 in test [12]; -0.463 in test [13]. Moreover, the z-score in test [14] was 0.511; in test [15], 0.977; in test [16], 0.526; in [17], 0.994 (inactive); in test [18] it was 0.682; in [19], -1.2. Moreover, the z-score in test [20] was 0.26 (inactive). The same compound displayed a composite z-score in [2] of -0.353.
`COC(=O)[C@@]1(Cc2ccc(F)cc2)[C@@H]2C(=CC(=O)[C@H]2CC(=O)C(=O)N(C)C)CN1C(=O)c1ccccc1`: the z-score is -0.975 (inactive) in test [1]; 3.38 (inactive) in [3]; 1.81 (inactive) in test [4]; -0.25 (inactive) in test [5]; 1.45 (inactive) in test [6]; 0.172 in test [7]. In addition, the z-score was 0.507 (inactive) in test [8]; 1.3 (inactive) in test [9]; -0.494 in test [10]; -1.29 in [11]; -1.34 in test [12]; 0.201 in test [13]. The z-score in test [14] was -1.24; in test [15], -2.67; in test [16], 2.62; in test [17] it was 0.441 (inactive); in test [18], -0.817; in test [19] it was -2.01. For the same compound, the z-score in test [20] was -1.73 (inactive). The composite z-score in test [2] amounted to 0.589.
As to `CC1CC/C=C\[C@H]2OC34C=CCN(C(C)C)C(=O)[C@H]3N(CCCO)C(=O)[C@@H]4C2C(=O)O1` (stereo not given in full), the z-score in test [1] was 0.658 (inactive); in test [3], 0.0261 (inactive); in test [4], -0.0331 (inactive); in [5] it was -0.0769 (inactive); in test [6] it was -0.207 (inactive); in test [7], -0.251. Moreover, the z-score in test [8] is 1.57 (inactive); in test [9], 0.213 (inactive); in test [10] it was 2.02; in test [11], -0.478; in test [12] it was -0.156; in test [13], -0.381. The z-score in test [14] was -0.929; in test [15] it was 0.449; in [16] it was 0.486; in test [17], 0.51 (inactive); in test [18] it was -0.0642; in [19] it was 0.687. Moreover, the z-score in test [20] was 0.385 (inactive). In test [2], this compound gave a composite z-score of -0.0536.
In the case of `COc1ccc(O[C@H]2C=C[C@@H](c3ccccc3)O[C@@H]2COC(=O)CCC(C)=NOCC[C@@H]2C=C[C@H](OC(C)=O)[C@@H](COC(C)=O)O2)cc1`, the z-score in [1] was -0.445 (inactive); in test [3], 8.07 (active); in test [4], 1.2 (inactive); in test [5], 1 (inactive); in test [6] it was 0.588 (inactive); in [7] it was -0.268. For the same compound, the z-score in [8] was -1.64 (inactive); in test [9] it was -0.327 (inactive); in [10], -2.19; in test [11] it was -0.284; in test [12], -0.699; in test [13], -0.1. The z-score in test [14] was -0.919; in [15], -0.112; in test [16] it was -0.359; in test [17], 0.0763 (inactive); in test [18], -0.55; in test [19] it was -0.522. Further, in test [20], the z-score was 0.369 (inactive). This compound gave a composite z-score in [2] of -0.0176.
